Out of some 3,600 compounds screened, about 900 (25%) were called active. The list is a sample of the results. Results with a measured potency or affinity are listed apart. Values without a mark were called inactive. The rule behind the calls is not given here.
Each molecule was assayed against Protein Tat (Human immunodeficiency virus type 1 group M subtype B (isolate HXB2)) (UniProt P04608) (assay: HIV-1 Tat–TAR interaction blockers – biochemical, fluorescence polarization, FAM-labeled TAR RNA, counter-screen for Vif-APOBEC3G degradation inhibitor project, dose response (AID 1117361)). Conditions: Tat-TAR RNA binding; series mostly up to 100 µM; inhibition: at the top concentration.
In the case of `O=S(=O)(NCc1cn2ccsc2n1)c1cccs1`, the “inhibition” value is reported as 0.68%. `Nc1cccc2c1C(=O)N(C(=O)/C=C/c1cccc(Br)c1)C2=O` was tested, and the “inhibition” value was 19%. With `COc1ccc(NC(=O)O/N=C/c2ccccc2Cl)cc1` the “inhibition” value was 3.3%. `Cc1ccc(OCC(=O)NNC(=O)CCc2ccccc2)cc1` was tested, and the outcome was “inactive”. `Cc1ccc(S(=O)(=O)N/N=C/c2ccc(OCC(=O)Nc3ccccc3Cl)cc2)cc1` was tested, and the “inhibition” value was 7.43%. In the case of `COc1ccc(OC)c(NC(=O)CCN2CCC(C)CC2)c1`, the “inhibition” value is reported as 14.2%. In the case of `COc1ccccc1N(C)S(=O)(=O)c1ccc(C(=O)NC(C)(C)C)cc1`, the outcome is reported as “inactive”. With `Cc1ccn(C(=O)c2cc3ccccc3oc2=O)n1` the “inhibition” value was 0.68%. For `COc1ccc(-n2ncc3c(N4CCC(C(N)=O)CC4)ncnc32)cc1`, the outcome was “inactive”. With `CCOC(=O)CSc1nnc(CNC(=O)c2ccccc2OC)n1-c1ccc(OC)cc1` the “inhibition” value was 4.09%. With `CCOc1ccc(-n2c(SCC(N)=O)nnc2-c2cccnc2)cc1` the “inhibition” value was 9.9%. For `Cc1ccc(C)c(-n2c(SCC(N)=O)nnc2-c2ccccn2)c1`, the “inhibition” value was 9.46%. `Cc1cccc(-n2c(=O)cc(N3CCN(c4ccc(F)cc4)CC3)[nH]c2=O)c1` was tested, and the outcome was “inactive”. For `CCCn1c(SCC(=O)c2cc(C)ccc2C)n[nH]c1=O`, the “inhibition” value was 12.8%. `S=C1NC2(CCCCCC2)N=C1c1ccccc1` was tested, and the outcome was “inactive”. `Cc1ccc(C)c(/C(O)=C2/C(=O)C(=O)N(CCN3CCOCC3)C2c2ccco2)c1` (stereo unspecified) was tested, and the “inhibition” value was 10.3%. For `COc1ccc(OC)c(NC(=O)CC2C(=O)NCCN2C(=O)Nc2cccc(Cl)c2)c1` (stereo unspecified), the “inhibition” value was 23.1%. With `O=C(O)C1CCN(S(=O)(=O)/C=C/c2ccccc2)CC1` the outcome was “inactive”. `Cc1ccnc(N2CCC(C(=O)NNC(=O)c3ccccc3C)CC2)n1` was tested, and the outcome was “inactive”. In the case of `CCn1c(CNC(=O)Cc2ccc(OC)cc2)nnc1SCC(=O)Nc1ccc(C(=O)O)cc1`, the “inhibition” value is reported as 5.77%. In the case of `Cc1nn(C(=O)c2cccnc2)c(C)c1C`, the “inhibition” value is reported as 6.08%. In the case of `COC(=O)Cc1c(C)nc2nc(-c3cccnc3)[nH]n2c1=O`, the outcome is reported as “inactive”. For `O=C(NCc1ccco1)C1CCCN(S(=O)(=O)c2cccc3nsnc23)C1` (stereo unspecified), the “inhibition” value was 4.05%. `COc1cc(/C=C(\C#N)c2nc3ccccc3[nH]2)c([N+](=O)[O-])cc1OCc1ccccc1` was tested, and the “inhibition” value was 16.2%. For `c1ccc(SCc2nc3ccccc3[nH]2)cc1`, the outcome was “inactive”. For `CC1(C)C2CCC1(CS(=O)(=O)Nc1cccc(S(N)(=O)=O)c1)C(=O)C2` (stereo unspecified), the “inhibition” value was 3.3%. `COc1ccc(N2CCN(C(=O)c3c(-c4ccccc4)noc3C)CC2)cc1` was tested, and the “inhibition” value was 13%. In the case of `COc1ccc(OC)c(NC(=O)NCc2ccc(F)cc2)c1`, the “inhibition” value is reported as 12.2%. `COc1ccc(NC(=O)c2c(OC)cccc2OC)c(OC)c1` was tested, and the outcome was “inactive”. `Cn1nc(CC(=O)NCCN2C(=O)CSC2=O)c2ccccc2c1=O` was tested, and the “inhibition” value was 5.46%. `CCOc1ccc(-n2c(SCC(=O)Nc3cc(C)on3)nnc2-c2c[nH]c3ccccc23)cc1` was tested, and the “inhibition” value was 25.1%. `COc1cccc(NC(=O)Nc2nnc(N3C(C)CCCC3C)s2)c1` (stereo unspecified) was tested, and the outcome was “inactive”. With `COC(=O)c1cc(=O)n(Cc2ccc3c(c2)OCO3)c(=Nc2ccc(F)c(Cl)c2)s1` the outcome was “inactive”. `COCCn1c(SCC(=O)Nc2ccccc2F)nc2c([nH]c3ccccc32)c1=O` was tested, and the outcome was “inactive”. For `O=C(O)CN1C(=O)CSc2ccccc21`, the outcome was “inactive”. `COc1ccc(Nc2nc3ccccc3nc2-n2nc(C)cc2C)cc1` was tested, and the outcome was “inactive”. In the case of `COc1ccc(NC2=NC(C)(CO)CS2)cc1` (stereo unspecified), the outcome is reported as “inactive”. With `CCOC(=O)C(C(=O)OCC)C(CC(=O)C1CC1)c1ccccc1` (stereo unspecified) the outcome was “inactive”. With `CCCCCCCCNc1ncnc2ccccc12` the “inhibition” value was 6.08%. With `O=C(O)/C=C/C(=O)NNc1ncnc2ccccc12` the outcome was “inactive”. With `O=C(CSc1nnc(CNC(=O)c2ccccc2F)o1)c1ccccc1` the outcome was “inactive”. For `CCc1ccccc1NC(=O)c1cc2ncc(Br)cn2n1`, the “inhibition” value was 3.41%. In the case of `COc1ccc(Br)c(C(=O)NC(C)(C)CO)c1`, the “inhibition” value is reported as 9.9%. With `O=[N+]([O-])c1ccc2c([N+](=O)[O-])ccc3c2c1CC3` the “inhibition” value was 5.01%. With `CCC(=O)Nc1cccc(-c2nc3ccccc3c(=O)o2)c1` the “inhibition” value was 1.35%. In the case of `O=C(O)CSCc1c(F)cccc1Cl`, the outcome is reported as “inactive”. For `CC(C(=O)NCC1CCCCC1)N(C)Cc1ccc(Br)cc1` (stereo unspecified), the outcome was “inactive”. In the case of `O=S(=O)(O)c1cccc2c(N=Nc3ccc(O)c4ncccc34)cccc12`, the “inhibition” value is reported as 3.01%. `O=C(c1ccccc1)c1ccc(OC(=O)N2CCOCC2)cc1` was tested, and the outcome was “inactive”. `O=C(Nc1cccc(S(=O)(=O)N2CCCCC2)c1)c1ccc2c(=O)n3c(nc2c1)CCCCC3` was tested, and the outcome was “inactive”. `CCOC(=O)N1CCN(C(=O)c2ccc(NC(=O)c3ccc(C)cc3)cc2)CC1` was tested, and the “inhibition” value was 0.68%. For `O=C(c1ccc(-n2cnnn2)cc1)N1CCOCC1`, the outcome was “inactive”. `CCC(CC)C(=O)Nc1cccc(C(=O)N2CCOCC2)c1` was tested, and the outcome was “inactive”. With `CC(C)CCNC(=O)c1ccc2c(SCC(=O)O)c3c(nc2c1)CCC3` the “inhibition” value was 4.95%. In the case of `CCOC(=O)C1CCN(C(=O)c2ccc3snnc3c2)CC1`, the “inhibition” value is reported as 4.12%. For `O=C(NNC(=O)c1ccccc1-n1cccc1)c1ccc(Cl)c(Cl)c1`, the “inhibition” value was 3.38%.

From PubChem BioAssay AID1117361 (Southern Research Institute, 2015)
